Usually AC50 stands for the midpoint of the concentration-response curve, whichever way the signal moves.

This is an account of results in PubChem BioAssay (EPA / NIEHS).

Values joined by “and” are separate entries in the source; they are usually repeats but may differ in a detail not shown here. Equal values may be shown once. The source holds several records for some structures; these can differ, active in one and inactive in another. Active and inactive are the calls of the source. Rule for the calls: active = hit-call score of the fitted dose curve at least 0.9, where 1 is the maximum; inactive = score below 0.9.

Test [1] in a line: APR_HepG2_CellLoss_72hr: Apredica 72-hour HepG2 Assay for Cell Loss (AID 2282915). The conditions noted are these: high-content imaging. The gist of the method: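 Cell number comes from Hoechst 33342-labelled nuclei, imaged at 20x after 3.7% formaldehyde fixation. Dosing was 0.39–200 uM, ten concentrations in duplicate, 0.5% DMSO final, for 72 h. Bidirectional fit relative to DMSO baseline.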

Test [2] can be described thus: APR_HepG2_P-H2AX_72hr: Apredica 72-hour HepG2 Assay for H2AX Phosphorylation (AID 2282916).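 Note: phospho-histone H2A.x immunostain intensity per cell marking DNA damage.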 The conditions noted are these: imaging, actives raise or lower the signal. In outline: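 HepG2; cpd 0.39–200 uM ×10 conc, duplicates; 0.5% DMSO; 72 hr. Fix 3.7% formaldehyde 30 min RT, 0.5% Triton X-100 10 min. Anti-phospho-H2A.x 1:200 + Hoechst 2 ug/mL, 60 min RT; ArrayScan imaging.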

The nature of test [3]: APR_HepG2_MitoMembPot_72hr: Apredica 72-hour HepG2 Assay for Mitochondrial Membrane Potential (AID 2282917). The conditions noted are these: imaging, actives raise or lower the signal. In outline:
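Membrane potential read by MitoTracker Red CMXRos (250 nM, 30 min, pre-fixation) fluorescence imaging of HepG2 after 72 hr exposure. Ten concentrations, 0.39–200 uM, duplicate wells, 0.5% DMSO; fitted in both directions against DMSO baseline.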

Test [4] in a line: APR_HepG2_MitoticArrest_72hr: Apredica 72-hour HepG2 Assay for Mitotic Arrest (AID 2282918). The conditions noted are these: high-content imaging, actives raise or lower the signal. In outline:
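High-content imaging of fixed human HepG2 cells after 72 h compound exposure (0.39–200 uM, duplicates, 0.5% DMSO); mitotic arrest scored from phospho-histone H3 and nuclear Hoechst staining relative to DMSO.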

The nature of test [5]: APR_HepG2_MicrotubuleCSK_72hr: Apredica 72-hour HepG2 Assay for Microtubule CSK Stabilty (AID 2282919). The conditions noted are these: HepG2 microtubule cytoskeleton, high-content imaging, actives raise or lower the signal. The gist of the method:
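Read-out is tubulin fluorescence intensity from high-content imaging of HepG2 cells, with nuclei identified by Hoechst 33342. Treatment lasts 72 h at 0.39–200 uM, and curves are fitted bidirectionally against the DMSO negative control.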

Test [6] is described as follows: APR_HepG2_P-H2AX_24hr: Apredica 24-hour HepG2 Assay for H2AX Phosphorylation (AID 2282920). The conditions noted are these: high-content imaging, actives raise or lower the signal. The gist of the method: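 High-content imaging of phospho-histone H2A.x immunofluorescence, nuclei counterstained with Hoechst 33342, in fixed HepG2 cells. Compounds ran 0.39–200 uM in duplicate for 24 h, final DMSO 0.5%. Signal change fitted both directions against DMSO.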

The nature of test [7]: APR_HepG2_StressKinase_72hr: Apredica 72-hour HepG2 Assay for Stress Kinase (AID 2282921). The conditions noted are these: HepG2 stress kinase (phospho-c-Jun) imaging, actives raise or lower the signal. The gist of the method:
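Dose 0.39–200 uM (10 pts, duplicate), 0.5% DMSO; 72 h; fix 3.7% formaldehyde 30 min RT; Triton permeabilize; anti-phospho-c-Jun/Cy3 + Hoechst 60 min RT; image 20x; fit gain/loss vs DMSO.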

A short description of test [8]: APR_HepG2_StressKinase_24hr: Apredica 24-hour HepG2 Assay for Stress Kinase (AID 2282922). The conditions noted are these: HepG2 stress kinase (phospho-c-Jun) imaging, actives raise or lower the signal. The gist of the method:
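HepG2, 24 hr dosing, 0.39–200 uM in duplicate, 0.5% DMSO; formaldehyde fix (3.7%), 0.5% Triton X-100; anti-phospho-c-Jun + Cy3 secondary, Hoechst counterstain; ArrayScan imaging; bidirectional curve fit vs DMSO baseline.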

The nature of test [9]: APR_HepG2_p53Act_72hr: Apredica 72-hour HepG2 Assay for p53 Activation (AID 2282923).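 Note: average cellular p53 protein immunofluorescence intensity in HepG2 cells.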 The conditions noted are these: high-content imaging, actives raise or lower the signal. In outline: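 10-pt conc. 0.39–200 uM, duplicate, 0.5% DMSO; 72 hr exposure; 3.7% formaldehyde fix, 0.5% Triton perm; sheep anti-p53/Cy5 + Hoechst; ArrayScan 20x, 6 images/well; gain/loss fit vs DMSO.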

Test [10] in a line: APR_HepG2_MitoMass_72hr: Apredica 72-hour HepG2 Assay for Mitochondrial Mass (AID 2282924).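 Note: MitoTracker Red CMXRos stain intensity per cell imaged as mitochondrial mass.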 The conditions noted are these: high-content imaging, actives raise or lower the signal. The gist of the method: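 HepG2, 72 hr cmpd, 10 conc 0.39–200 uM in dup, DMSO 0.5% v/v. MitoTracker Red CMXRos 250 nM 30 min pre-fix; formaldehyde 3.7% fix 30 min RT. HCS imaging, gain/loss fit vs DMSO.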

Regarding `CON(C)C(=O)Nc1ccc(Cl)c(Cl)c1`, the outcome in test [1], in [2], in test [4], in test [5], in test [6] and in test [7] was inactive. Also, the call in [8] and in test [9] was inactive. Also, the AC50 is 23.1 µM (active) in test [3] and 67 µM (active) in test [10].

Take `Fc1ccc(Oc2ccnc3cc(Cl)cc(Cl)c23)cc1`: the AC50 in test [1] was 76.2 µM (active); in test [6], 100 µM (active). Besides, the result in [2], in [3], in test [4], in [5], in test [7] and in test [8] was inactive. In addition, the molecule was called inactive in test [9] and in [10].

As to `CC(C)Oc1cc(-n2nc(C(C)(C)C)oc2=O)c(Cl)cc1Cl`, the AC50 was 58.9 µM (active) in test [1], 82.2 µM (active) in test [2], 42.6 µM (active) in test [4] and 52.6 µM (active) in test [5]. Moreover, the molecule was called inactive in [3], in test [6], in [7], in [8], in test [9] and in test [10].

Turning to `CC(C)(C)c1ccc(CSc2cnn(C(C)(C)C)c(=O)c2Cl)cc1`, the AC50 in test [1] is 8.33 µM (active); in test [5], 7.56 µM (active). For the same molecule, the outcome in test [2], in test [3], in test [4], in test [6], in test [7] and in [8] was inactive. The call in [9] and in test [10] was inactive.

Take `C=CCC1=C(C)[C@@H](OC(=O)[C@@H]2[C@@H](C=C(C)C)C2(C)C)CC1=O`: the AC50 in [1] is 102 µM (active); in test [4] it was 67.4 µM (active); in test [5], 79.5 µM (active); in [6], 118 µM (active); in test [9] it was 107 µM (active). Besides, the outcome in test [2], in test [3], in test [7], in test [8] and in test [10] was inactive.

For `C=CCC1=C(C)C(OC(=O)C2C(C=C(C)C)C2(C)C)CC1=O` (configuration not stated), the concentration at half-maximal activity (AC50) is 57.1 µM (active) [middle of 4 runs] in test [1]; 53.8 µM (active) and 47.5 µM (active) in [2]; 43.6 µM (active) and 50 µM (active) and 46 µM (active) in test [4]; 38.1 µM (active) in test [6]; 60.6 µM (active) and 52.5 µM (active) in test [7]; 32.4 µM (active) in [8]. The AC50 in test [9] was 117 µM (active); in [10], 66.4 µM (active). The outcome in test [2], in [3], in [4], in [5], in [6] and in [7] was inactive. Further, the outcome in test [8], in [9] and in test [10] was inactive.

As for `COC(=O)N(OC)c1ccccc1COc1ccn(-c2ccc(Cl)cc2)n1`, the AC50 in test [1] is 1.44 µM (active); in [2] it was 25.5 µM (active); in test [3], 3.69 µM (active); in test [4] it was 39.9 µM (active); in test [5], 3.29 µM (active). Also, the molecule was called inactive in [6], in test [7], in test [8], in test [9] and in test [10].

For the molecule `O=C(Nc1ccccc1)Nc1ccnc(Cl)c1`, the AC50 is 53.8 µM (active) in test [1], 3.46 µM (active) in test [3] and 32.5 µM (active) in [5]. For the same molecule, the call in test [2], in [4], in [6], in test [7], in [8] and in test [9] was inactive. In addition, the molecule was classed as inactive in test [10].

Turning to `CNC(=S)S`, the AC50 is 36.7 µM (active) in test [1]; 11.3 µM (active) in [2]; 13.5 µM (active) in [4]; 26.2 µM (active) in test [5]; 32.9 µM (active) in test [6]. Also, the call in test [3], in test [7], in test [8], in test [9] and in test [10] was inactive.

Regarding `N#CC(CCc1ccc(Cl)cc1)(Cn1cncn1)c1ccccc1` (configuration not stated), the outcome in [1], in test [2], in test [3], in test [4], in test [5] and in [7] was inactive. Moreover, the result in test [8], in test [9] and in [10] was inactive. In addition, the AC50 in test [6] was 111 µM (active).

On to `N#Cc1cc(Br)c(O)c(Br)c1`, for which the AC50 in test [1] is 101 µM (active). The molecule was called inactive in test [2], in test [3], in test [4], in [5], in test [6] and in test [7]. Moreover, the outcome in test [8], in [9] and in [10] was inactive.

For the molecule `CCOc1cc(Oc2ccc(C(F)(F)F)cc2Cl)ccc1[N+](=O)[O-]`, the AC50 in test [1] is 31.5 µM (active); in test [4], 45 µM (active); in test [5], 19.8 µM (active). Moreover, the call in test [2], in test [3], in test [6], in [7], in test [8] and in test [9] was inactive. Also, the call in test [10] was inactive.

On to `Oc1ccccc1-c1ccccc1`, for which the molecule was called inactive in [1], in [2], in test [3], in [4], in test [5] and in test [6]. In addition, the molecule was classed as inactive in test [7], in test [8], in test [9] and in test [10].

Regarding `C#CCOS(=O)OC1CCCCC1Oc1ccc(C(C)(C)C)cc1` (configuration not stated), the AC50 in test [1] was 3.12 µM (active); in test [3] it was 3.43 µM (active); in [5], 2.25 µM (active). For the same molecule, the molecule was classed as inactive in [2], in test [4], in [6], in [7], in [8] and in [9]. The molecule was called inactive in test [10].

Consider `Cc1c(F)c(F)c(COC(=O)C2C(/C=C(\Cl)C(F)(F)F)C2(C)C)c(F)c1F` (configuration not stated), for which the molecule was called inactive in test [1], in [2], in test [3], in test [4], in [5] and in test [6]. In addition, the molecule was called inactive in test [7], in test [8], in test [9] and in [10].

For `COc1cnc(OC)n2nc(NS(=O)(=O)c3c(OCC(F)F)cccc3C(F)(F)F)nc12`, the outcome in test [1], in test [2], in [3], in test [4], in [5] and in [6] was inactive. The molecule was classed as inactive in [7], in test [8], in test [9] and in test [10].

For the molecule `CCCCNC(=O)n1c(NC(=O)OC)nc2ccccc21`, the AC50 in [1] is 8.47 µM (active); in test [6], 23.6 µM (active); in test [8] it was 45.6 µM (active); in test [10], 13 µM (active). For the same molecule, the call in test [2], in test [3], in test [4], in [5], in test [7] and in [9] was inactive.

Regarding `Cc1cc(Cl)ccc1OCC(=O)O`, the molecule was classed as inactive in [1], in [2], in [3], in test [4], in [5] and in test [6]. Besides, the molecule was called inactive in test [7], in test [8], in test [9] and in [10].
